Some test systems named below: HCT-15 colon; HT29 colon; SNB-75 CNS; SNB-19 CNS; U251 CNS; PC-3 prostate; SK-MEL-5 melanoma; UACC-62 melanoma; LOX IMVI melanoma; SK-MEL-28 melanoma.
What all share (assay): NCI-60 one-dose screen, 48 h (100 = growth as untreated, 0 = no growth, -100 = all killed)
Holding throughout (details): 10 µM unless noted

Compounds without any hit were thinned out: in the full panel of roughly 83,000, 20% have a hit.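 Values shown are percent growth following 48 h exposure of cells in 96-well plates to a single concentration of compound; below 10 was considered active.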 Unmarked numbers belong to inactive results. Activity calls are given as the source filed them.

Consider `CCCn1cnc2c(c1=N)C(c1ccc(Cl)cc1)c1sc3c(CC)cccc3c1O2` (stereo not given), for which the growth in the test on HCT-15 colon is 17.6%; with HT29 colon, -5.38% (active); in the test on SNB-75 CNS, -1.58% (active); with SNB-19 CNS, 23.1%; in the test with U251 CNS, 14.3%; in the test with PC-3 prostate, 3.88% (active). For the same compound, the growth was 31% with SK-MEL-5 melanoma, 12.8% in the test on UACC-62 melanoma, 29.3% with LOX IMVI melanoma and 57.8% with SK-MEL-28 melanoma.
`Nc1nc(-c2cccc([N+](=O)[O-])c2)c(N=Nc2cccc([N+](=O)[O-])c2)s1`: the growth with HCT-15 colon is 62%; in the test on HT29 colon, 94.2%; in the test with SNB-75 CNS, -8.63% (active); with SNB-19 CNS it was 20.9%; with U251 CNS, -43% (active); with PC-3 prostate it was 74.7%. Also, the growth in the test on SK-MEL-5 melanoma is 63.9%; in the test on UACC-62 melanoma, 54.7%; with LOX IMVI melanoma, 13.4%; with SK-MEL-28 melanoma, 61.3%.
`O=C(Nc1nc2ccc([N+](=O)[O-])cc2s1)Nc1ccccc1Br`: the growth in the test on HCT-15 colon was 24.3%; with HT29 colon it was 44.9%; with SNB-75 CNS it was 77.3%; in the test with SNB-19 CNS it was 20.5%; in the test on U251 CNS, 10.6%; with PC-3 prostate, 3.13% (active). For the same compound, the growth in the test with SK-MEL-5 melanoma was -3.21% (active); with UACC-62 melanoma, 32.3%; with LOX IMVI melanoma it was 44.8%; in the test with SK-MEL-28 melanoma, 48.8%.
As to `C#CCOc1ccc(/C=N\Nc2nc(-c3ccc(C)cc3)cs2)cc1OC`, the growth in the test on HCT-15 colon is 86.1%; in the test on HT29 colon, 88.2%; in the test with SNB-75 CNS, 114%; with SNB-19 CNS, 95.2%; with U251 CNS, 89.3%; with PC-3 prostate, 69.6%. Further, the growth with SK-MEL-5 melanoma is 71.6%; in the test on UACC-62 melanoma, 74.7%; with LOX IMVI melanoma it was 93.7%; in the test with SK-MEL-28 melanoma it was 89.9%.
On to `COc1c(N2CC3CCCNC3C2)c(F)cc2c(=O)c(C(=O)N/N=C/c3ccc(F)cc3)cn(C3CC3)c12` (stereo not given), for which the growth is 45.9% in the test with HCT-15 colon; 45.9% in the test with HT29 colon; 83.6% with SNB-75 CNS; 99.5% with SNB-19 CNS; 81.4% in the test on U251 CNS; 76.4% in the test on PC-3 prostate. For the same compound, the growth with SK-MEL-5 melanoma was 82.7%; with UACC-62 melanoma, 80.2%; in the test on LOX IMVI melanoma, 46.1%; in the test with SK-MEL-28 melanoma, 81%.
Consider `Nc1nc(-c2cccc([N+](=O)[O-])c2)c(N=Nc2ccccc2)s1`, for which the growth is 38.3% in the test with HCT-15 colon; 61.3% in the test on HT29 colon; 63.2% in the test on SNB-75 CNS; 81.2% in the test with SNB-19 CNS; 54.3% in the test with U251 CNS; 51.2% in the test with PC-3 prostate. Besides, the growth with SK-MEL-5 melanoma is 42.5%; with UACC-62 melanoma it was 64%; with LOX IMVI melanoma, 53.5%; in the test on SK-MEL-28 melanoma, 65%.
On to `N#Cc1cccc(NC(=O)c2cc(-c3ccc(F)cc3F)ccc2O)c1`, for which the growth in the test on HCT-15 colon was 6.97% (active); with HT29 colon it was 94.9%; with SNB-75 CNS, 3.99% (active); in the test on SNB-19 CNS, 11.4%; in the test with U251 CNS, 10.9%; with PC-3 prostate, 9.28% (active). Besides, the growth with SK-MEL-5 melanoma was -74.3% (active); in the test with UACC-62 melanoma, -12.9% (active); with LOX IMVI melanoma, 1.22% (active); with SK-MEL-28 melanoma, 25%.
With `CCOc1ccc(C(=O)Nc2ncc(Cc3ccc(F)cc3)s2)cc1`, the growth in the test on HCT-15 colon is 14.7%; with HT29 colon, -18.2% (active); in the test with SNB-75 CNS, 10.2%; in the test on SNB-19 CNS it was 29.6%; in the test on U251 CNS, 16%; in the test on PC-3 prostate it was 27.4%. Also, the growth in the test on SK-MEL-5 melanoma is 33.4%; with UACC-62 melanoma, 33%; with LOX IMVI melanoma, 23.7%; in the test on SK-MEL-28 melanoma, 61.9%.
`CCOc1cccc(-c2nc3sccn3c2-c2ccnc(S(C)(=O)=O)n2)c1`: the growth was 76.8% in the test on HCT-15 colon; 99.6% in the test on HT29 colon; 98.4% in the test with SNB-75 CNS; 91.8% in the test on SNB-19 CNS; 103% in the test on U251 CNS; 96.9% with PC-3 prostate. For the same compound, the growth in the test on SK-MEL-5 melanoma is 99.3%; in the test on UACC-62 melanoma, 89.6%; in the test with LOX IMVI melanoma, 78.6%; in the test with SK-MEL-28 melanoma, 90.5%.
Take `Fc1ccc(-c2cc3nc(C(Cl)Cl)nc(-c4ccco4)n3n2)cc1`: the growth in the test on HCT-15 colon is 4.34% (active); in the test on HT29 colon, -13.4% (active); with SNB-75 CNS, 55.7%; with SNB-19 CNS, 0.644% (active); in the test on U251 CNS it was -9.36% (active); in the test with PC-3 prostate, -19.2% (active). In addition, the growth is 95.9% with SK-MEL-5 melanoma, 17.2% with UACC-62 melanoma, 93.5% with LOX IMVI melanoma and -24.5% (active) with SK-MEL-28 melanoma.
Take `O=C(Nc1ccc2c(ccn2Cc2ccccn2)c1)c1cnccn1`: the growth in the test with HCT-15 colon is 112%; in the test with HT29 colon, 109%; with SNB-75 CNS, 57.9%; in the test on SNB-19 CNS it was 102%; with U251 CNS it was 105%; with PC-3 prostate, 101%. The growth with SK-MEL-5 melanoma was 97.5%; in the test with UACC-62 melanoma it was 89.6%; in the test with LOX IMVI melanoma, 98.3%; in the test on SK-MEL-28 melanoma, 111%.
Regarding `COC(=O)C[Se]C(=O)Cc1c(C)n(C(=O)c2ccc(Cl)cc2)c2ccc(OC)cc12`, the growth in the test on HCT-15 colon was 11.5%; in the test with HT29 colon, 9.65% (active); with SNB-75 CNS, 73.5%; in the test on SNB-19 CNS, 31.7%; with U251 CNS it was 46.2%; in the test on PC-3 prostate, 72.7%. In addition, the growth is 44.9% in the test with SK-MEL-5 melanoma, 69.6% with UACC-62 melanoma, -54.9% (active) in the test on LOX IMVI melanoma and 62.8% in the test with SK-MEL-28 melanoma.
For the compound `O=C1CCC(N2C(=O)c3ccc(NS(=O)(=O)c4ccccc4OC(F)(F)F)cc3C2=O)C(=O)N1` (stereo not given), the growth was 7.77% (active) with HCT-15 colon; 78.4% in the test with HT29 colon; 58% with SNB-75 CNS; 39.6% in the test on SNB-19 CNS; 75.8% with U251 CNS; 46.4% with PC-3 prostate. Moreover, the growth in the test on SK-MEL-5 melanoma was 45.9%; in the test on UACC-62 melanoma, 93.3%; in the test with LOX IMVI melanoma it was 105%; with SK-MEL-28 melanoma, 66.8%.
